# The list is not random: actives were taken first. Their share in the collection is about 11%.
# USP30 inh – inhibitors of human USP30 deubiquitinase; Q70CQ3; purified USP30, Ub-rhodamine cleavage fluorescence; inhibition, % at 25 µM; actives 5.3% (n = 47,000)
# USP28 inh – blocks human USP28 ubiquitin-rhodamine cleavage; Q96RU2; purified USP28, Ub-rhodamine cleavage fluorescence, 30 min; inhibition, % at 25 µM; actives 3% (n = 47,000)
# USP17 block – human USP17-like deubiquitinase inhibition. A8MUK1. purified USP17, Ub-rhodamine cleavage fluorescence, 3 h. inhibition, % at 50 µM. actives 6.5% (n = 47,000). AID 1645855
# OTUD3 block – human OTUD3 deubiquitinase inhibition | Q5T2D3 | inhibition, % at 25 µM | actives 0.7% (n = 47,000) | AID 1645858 | purified OTUD3, Ub-rhodamine fluorescence, 2 h
# Target sequence (Q5T2D3 whole entry, looked up): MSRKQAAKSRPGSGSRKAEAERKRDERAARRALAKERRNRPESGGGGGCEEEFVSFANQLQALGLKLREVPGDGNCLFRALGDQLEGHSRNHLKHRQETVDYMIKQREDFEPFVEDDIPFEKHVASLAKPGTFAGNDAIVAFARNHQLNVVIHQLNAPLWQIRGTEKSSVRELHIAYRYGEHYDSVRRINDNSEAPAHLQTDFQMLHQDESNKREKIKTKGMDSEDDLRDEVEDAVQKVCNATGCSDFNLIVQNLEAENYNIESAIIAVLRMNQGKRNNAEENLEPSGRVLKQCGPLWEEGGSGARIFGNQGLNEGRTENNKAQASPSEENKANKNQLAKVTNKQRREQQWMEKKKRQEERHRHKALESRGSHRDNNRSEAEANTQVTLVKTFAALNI
# * = called active by the depositor; i = inactive; x = no result shown. Cut-off read from the data, not from the text of the source: active = inhibition above about 30%; inactive = the rest.
SMILES,USP30 inh,USP28 inh,USP17 block,OTUD3 block
CC(=O)c1ccc(S(=O)(=O)Nc2ccc(C(=O)O)cc2)cc1,-95,-2,-29,-5
CC(=O)N1CCc2cc(S(=O)(=O)NCCC(=O)N3CCN(c4ccccc4F)CC3)ccc21,13,4,5,10
O=[N+]([O-])c1cccc(-c2csc(-c3ccc4c(c3)OCO4)n2)c1,14,4,21,17
CN(C)C(=O)N1CCC(c2nc3ccc(-c4cccc(F)c4)cn3n2)CC1,0,1,-125,-4
Cc1cc(C(=O)Nc2nc3c(s2)CN(C(=O)/C=C/c2ccco2)CC3)no1,-77,20,35*,8
N#Cc1ccc(Cl)cc1NC(=O)CN1C(=O)c2ccccc2S1(=O)=O,18,4,11,1
O=C(NCCc1ccccc1)c1cc2ccccc2c(=O)s1,x,x,73*,3
CC(C)CCN1Cc2c(C(=O)Nc3ccccc3)ncn2-c2ccccc2S1(=O)=O,-13,-11,-10,-15
CNS(=O)(=O)c1ccc(-c2nc(-c3ccccc3)no2)o1,16,17,13,8
COc1ccc(CN2CCc3oc(C)c(C(=O)NCc4cccnc4)c3C2)cc1,-146,-51,-35,-42
O=C(Nc1ccc(Br)cc1)c1cc(=O)[nH]c2ccccc12,35*,15,7,5
Cc1cccc(OCC(=O)Nc2cc(F)c3nc(N4CCOCC4)ccc3c2)c1,-139,-51,-12,-53
CCN1CCN(C(=O)c2cc(-c3ccccc3)cn2C)CC1,7,-3,-2,7
CCn1cnc2c(-c3ccccc3)cn(CC(=O)Nc3ccc4c(c3)OCO4)c2c1=O,-222,-122,17,-20
Cc1c(C(=O)NCc2ccccc2F)oc2ccc3c(c12)C(=O)CC1(CCCC1)O3,26,4,16,8
O=S(=O)(c1ccccc1Cl)N1CCN(c2ccc3nnc(-c4ccco4)n3n2)CC1,38*,34*,72*,28
Cc1noc(-c2cc(=O)n(CC(=O)Nc3ccccc3C)c3ccccc23)n1,18,8,45*,13
CCOC(=O)C1CCN(c2nc(CN3CCOCC3)nc3scc(-c4ccccc4)c23)CC1,0,-4,-4,-2
CC(=O)Nc1ccc(SC(C)C(=O)N2CCc3ccccc3C2)cc1 (stereo not drawn),-2,-5,-14,-3
COc1ccc(C2[C@@H]3CCCC[C@]3(O)CCN2C(=O)/C=C/c2cc(OC)c(OC)c(OC)c2)cc1 (stereo partly drawn),-23,-10,-14,-7
Cc1ccc(S(=O)(=O)Nc2ccc(NC(=O)CC3OC(=O)c4ccccc43)cc2)cc1[N+](=O)[O-] (stereo not drawn),13,7,0,15
O=C(Nc1ccc(Cl)cc1)C1CCN(c2nc3nc[nH]c(=O)c3s2)CC1,-5,-7,-5,-5
CC(C)(C)c1ccc(CN2CCN(c3ccc4c(c3)CCC4)C2=O)cc1,27,13,16,27
N#Cc1cn2c(nc1-c1ccc(Cl)cc1)nc1ccccc12,77*,71*,94*,61*
COc1ccc(CNC(=O)[C@H](CCSC)NC(=O)N2CCn3c2nc2ccccc23)cc1,44*,-3,9,1
SMILES,USP30 inh,USP28 inh,USP17 block,OTUD3 block
COc1cccc(C(=O)Nc2cc3c4c(c2)CC(=O)N4CCC3)c1,-18,33*,17,-13
Cc1cc(CN2CCC3(CC2)CC3c2nnc(-c3cccc(F)c3)o2)on1 (stereo not drawn),-65,-13,-15,-11
CN(c1ccncn1)C1CC2(CCN(C(=O)C3(N)CCCC3)C2)C1 (stereo not drawn),-7,-4,-8,-8
Cc1c(OCC(=O)Nc2nc3ccccc3[nH]2)ccc2c3c(c(=O)oc12)CCC3,52*,8,37*,0
O=C(c1cc2c(s1)CCC2)N1CCc2ccccc21,3,-5,3,1
CCn1c(CSc2nnc(C3CC3)n2Cc2ccccc2)nc2cc(S(=O)(=O)N(C)C)ccc21,-67,-18,-16,-30
O=C(C1CCCC1)N1CCC(c2nc3c(nnn3Cc3c(Cl)cccc3Cl)c(=O)[nH]2)CC1,44*,27,12,14
COc1ccccc1/C=C(\C(=O)N1CCN(Cc2ccccc2)CC1)c1ccccc1,40*,19,17,20
COc1ccc(Cl)cc1-n1nnc(C(=O)N2CCc3ccccc3C2)c1C,83*,33*,x,15
Cc1ccc(Nc2nc(C(=O)NCc3ccc4c(c3)OCO4)cc3occc23)cc1Cl,-133,-14,66*,0
COc1ccc(C)cc1NC(=O)c1ccc(N2CCOCC2)nn1,54*,9,52*,4
O=C(COc1ccccc1-c1nnc(-c2ccccc2)o1)Nc1ccccc1F,26,0,46*,1
CCC1=C(c2ccc(C)cc2)S(=O)(=O)NC1=NCC(=O)NC(C)c1ccccc1 (stereo not drawn),14,7,54*,6
COc1ccc(Cn2nccc2NC(=O)C(C)Oc2ccc(C)c(C)c2)cc1 (stereo not drawn),x,x,63*,0
CS(=O)(=O)NC1CCCN(C(=O)Nc2cccc3ccccc23)C1 (stereo not drawn),12,11,87*,11
CC(C)c1nc2sc3c(NCc4ccco4)ncnc3c2c2c1CCC2,-67,63*,-10,-17
CCc1csc(-c2cn(CC(=O)Nc3cc(C)ccc3C)cn2)n1,-66,-2,49*,0
COc1cccc(-c2noc(N3CCC(C)CC3)n2)c1OC,-15,-4,-3,-4
CCOC(=O)c1ccc(NC(=O)C[n+]2cc(-c3ccc(C)cc3)n3c2CCC3)cc1,32*,20,-2,9
O=C(Cn1c(=O)n(-c2ccc(F)cc2)c(=O)c2oc3ccccc3c21)N1CCOCC1,-8,-7,-2,-4
Cc1ccc(C)c(N(CC(=O)NCCN2CCOCC2)S(=O)(=O)c2ccccc2)c1,19,7,7,11
Cc1nc2ccc(C(=O)N3CCCC3c3nc(C)c4c(n3)N(CC(C)C)C(=O)C4)cc2s1 (stereo not drawn),-11,0,42*,2
Cc1ccccc1-n1nc2c(c1NC(=O)c1ccc(F)c(F)c1)CS(=O)(=O)C2,-2,-4,-8,-5
CNC(=O)c1c(Br)cnn1-c1ccc(C)cc1,x,x,39*,3
O=C(c1cccc2c1OCCO2)N1CCOCC1c1ccn[nH]1 (stereo not drawn),33*,14,11,20
Cc1cccc(Nc2cc(C3CCN(C(=O)c4cncnc4)CC3)ccn2)n1,32*,8,9,9
COc1ccc(NC(=O)CSc2nc(C)nc3c2oc2ccccc23)c(OC)c1,-7,-1,1,-4
COc1ccc2nc(C)cc(OCC(=O)Nc3cc(C)cc(C)c3)c2c1,20,-11,36*,-5
Cc1ccc(COc2cc(C(=O)NCc3ccccc3C)c3ccccc3n2)cc1,43*,16,20,24
